The list is not random: actives were taken first. Their share in the collection is about 19%.
MCF10A rereplic = inducers of DNA re-replication in MCF 10A breast cells; Potency, µM (titrated, usually from 46.1 µM), for the others: at the highest dose activity, positive = re-replication, most hits filed as activators; hit rate 2.9% among 350,000; MCF 10A DNA re-replication, Hoechst nuclear intensity, 48 h; AID 624296; note: potency is the fitted concentration of half-maximal effect; % of control where 0% means no effect; nearly all actives have a fitted effect of over 50% in size
BCR signal inh = blocks chronic active B-cell receptor signaling | hit rate 0.05% among 340,000 | Potency, µM (highest dose often 46.1 µM), inactives show at the highest dose activity change, negative = inhibition, actives largely listed as inhibitors | ABC-DLBCL IkBa-CBG/CBR reporter, luminescence ratio, 4 h | AID 493014; active = well fitted inhibition curve with a large enough effect in the signal ratio, with a control signal flat, not every such curve was filed as active; inconclusive = small, poorly fitted or top-dose-only effect, or effect the other way, or a change in a side signal; the % refers to the signal ratio;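 note: potency is the fitted concentration of half-maximal effect; plate controls were basal doxycycline-induced cells for no effect and cells given 10 µM MG132 for full effect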
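Cell line TMD8 (human ABC DLBCL), stably expressing tet-inducible CBG68-IkBa fusion and CBR; IMDM/0.5% FBS; cpd up to 46 uM; dox induction, 4 h, 37C/5% CO2; dual luminescence; green/red ratio; MG132 control.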
IL-1B inflam inh = inflammasome signaling inhibition, IL-1 beta readout | hit rate 4.7% among 360,000 | activity change, % at 57.5 µM | THP-1 LPS/ATP IL-1B secretion, AlphaLISA, 16 h; active compounds read low; in the data active = activity change below about -50%; inconclusive = mostly about -30% to -49%; note: % is set by controls: 0 for no effect and ±100 for the full control effect
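Secreted IL-1B measured by AlphaLISA bead assay after 16 h compound exposure of THP-1 cells; compounds (final up to 57.5 uM) added 1 h before LPS (250 ng/mL) and ATP (1.25 mM) stimulation; lower signal means less secretion.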
TDP1 cell noCPT = qHTS for Inhibitors of human tyrosyl-DNA phosphodiesterase 1 (TDP1): qHTS in cells in absence of CPT; Potency, µM (highest dose often 46.2 µM), without a hit: at the highest dose activity change, negative = growth inhibition, actives largely listed as inhibitors; AID 686978, 2013; DT40 Tdp1-/- hTDP1 cells, no CPT, ATP luminescence, 48 h; hit rate 15% among 420,000; note: potency is the fitted concentration of half-maximal effect; % is set by controls: 0 for no effect and ±100 for the full control effect; nearly all actives have a fitted effect of over 55% in size
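Growth of hTDP1-complemented DT40 Tdp1-knockout cells is measured by ATP luminescence after at least 48 hr compound exposure at 37 °C, with DMSO substituting for the 20 nM CPT used in the parallel screen.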
TDP1 cell CPT = DT40-hTDP1 cell growth loss with CPT; hit rate 12% among 420,000; chicken DT40 Tdp1-/-;hTDP1 cells + 20 nM CPT, ATP luminescence, 48 h; Potency, µM (titrated, usually from 46.2 µM), for inactives: at the top dose activity change, negative = growth inhibition, actives largely listed as inhibitors; note: potency is the fitted concentration of half-maximal effect; % is set by controls: 0 for no effect and ±100 for the full control effect; nearly all actives have a fitted effect of over 55% in size
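Chicken DT40 Tdp1-/- cells stably complemented with human TDP1 were seeded at 400 cells/well in medium containing 20 nM camptothecin, exposed to pin-transferred compounds, and grown at 37 °C for at least 48 hr. Viability was read as ATP luminescence.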
SW480 rerep = induces DNA re-replication in SW480 colon adenocarcinoma cells | hit rate 1.8% among 340,000 | AID 624297 | Potency, µM (highest dose often 46.1 µM), for the others: at the highest dose re-replication activation, usual class: activators | SW480 DNA re-replication, Hoechst DNA content imaging, 48 h; note: potency is the fitted concentration of half-maximal effect; % of control where 0% means no effect; nearly all actives have a fitted effect of over 55% in size
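Cells (250 per well) received 23 nL compound or DMSO by pin tool and were kept 48 hr at 37 C, 5% CO2. Nuclei were then stained with Hoechst for 40 min and scanned for DNA content.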
Starred values were filed as active, the others as inactive; u = inconclusive; x = not tested or not shown; [ ] = remark or other dose. Unless noted, calls come from the whole dose curve; as a rule, active = well fitted curve in the direction sought with a large enough effect; inconclusive = small, poorly fitted or top-dose-only effect, or another doubt; inactive = no such curve, though single readings can be large; an effect the other way counts as inactive or inconclusive.

SMILES	MCF10A rereplic	BCR signal inh	IL-1B inflam inh	TDP1 cell noCPT	TDP1 cell CPT	SW480 rerep
CN(CC(=O)Nc1ccc(Cl)c(Cl)c1)C(=O)C12CC3CC(CC(C3)C1)C2	u	4.0%	-54.1*	u	u	1.7%
Cc1nn(C(=O)Cn2ccc([N+](=O)[O-])n2)c(C)c1Cl	-7.3%	-0.7%	24.4	-5.4%	35.5%	-3.1%
CCN(CC)C(=O)c1ccc(Oc2ccc([N+](=O)[O-])cc2Cl)cc1	9.0%	u	-7.8	16.4µM*	u	0.4%
CCc1nc2cc(C(=O)NC3CCOC(C)(C)C3)cc(NC(=O)c3ccccc3OC)c2n1C (stereo not drawn)	x	x	x	-22.5%	7.0%	x
CC1=C(C(=O)N2CCCCCC2)CC(CC(=O)NCC2CCCCC2)C(=O)N1CCCN1CCCC1=O (stereo not drawn)	x	x	-9.4	-22.6%	-9.2%	x
Fc1cccc(Cc2c(-c3ccccc3)nc3ccc(Cl)cn23)c1	x	x	15.9	u	u	x
CCCNC(=O)C1(C)CCCN(Cc2c3ccccc3nn2C)C1 (stereo not drawn)	x	x	38.5	20.6µM*	20.6µM*	x
CSc1ncccc1C(=O)N1CCCC(CCC(=O)NCc2ccc(F)c(F)c2)C1 (stereo not drawn)	2.9%	-4.2%	0.0	u	u	-2.4%
COc1ccc([C@H]2CC(=O)C=C(c3cccc(C(C)C)c3)C2)cc1OC	u	0.0%	-50.6*	16.4µM*	20.6µM*	4.3%
Cc1cc(=O)[nH]c2sc(C(=O)N3c4ccccc4CC3C)c(N)c12 (stereo not drawn)	12.3%	-4.2%	-59.8*	-25.7%	u	-4.6%
CS(=O)(=O)c1ccc(Cl)c(NC(=O)CSc2nnc(C3CC3)n2C2CC2)c1	-0.5%	u	15.5	3.2%	11.3%	-5.2%
Cc1oc(-c2ccccc2NC(=O)C2CCC2)nc1CNC(=O)c1c(F)ccc(F)c1F	x	x	x	-13.8%	2.9%[9.04 µM]	x
Nc1nnn(CC(=O)N/N=C/c2cccc(Cl)c2)n1	-11.4%	u	-2.8	0.9%	8.2%	-9.2%[9.22 µM]
CC1=CC(=O)C(C(C)C)=C/C1=N/OS(=O)(=O)c1ccccc1	2.91µM*	u	-101.0*	0.581µM*	0.581µM*	0.731µM*
CC(C)(CN1CCCC1)NS(=O)(=O)c1ccc(Cl)cc1	19.2%	0.9%	-16.1	-23.0%	3.5%	-8.3%
CCOC(=O)CSc1nsc(SCC(=O)OCC)c1C#N	3.9%	4.5%	u	-10.4%	-9.9%	-0.6%
CCOCCCn1c(SC(C)C(=O)NCC2CCCO2)nc2sc(C)c(C)c2c1=O (stereo not drawn)	-3.3%	2.7%	-26.7	-12.8%	-18.0%	-17.2%
CCOc1ccccc1N1CCN(C(=O)c2cc3c(C)cc(C)cc3[nH]2)CC1	u	-5.6%	u	23.1µM*	u	20.6µM*
Cc1noc(C)c1CSCC(=O)Nc1cc(S(=O)(=O)N2CCCCC2)ccc1OC(C)C	-1.9%	-9.2%	-20.4	23.1µM*	11.6µM*	-10.7%
Cc1cccc(NC(=O)/C(C#N)=C/c2cn(CC(=O)NCc3ccco3)c3ccccc23)c1	8.2µM*	1.7%	7.5	u	-22.2%	u
CCOC(=O)c1ccc(S(=O)(=O)N2CCN(C)CC2)cc1	5.17µM*	1.6%	14.7	-2.0%	2.8%	-22.0%
